# Source: the supplement of paper PMC3334620
# Over roughly 33,000 sequences, “E-score (-0.5 to 0.5)” has its median near -0.013; the highest 2% begin near 0.3. This excerpt belongs to a sample that is enriched for the highest values.
# Molecular target: T1, Msn1 (UniProt P22148)
# T1 sequence: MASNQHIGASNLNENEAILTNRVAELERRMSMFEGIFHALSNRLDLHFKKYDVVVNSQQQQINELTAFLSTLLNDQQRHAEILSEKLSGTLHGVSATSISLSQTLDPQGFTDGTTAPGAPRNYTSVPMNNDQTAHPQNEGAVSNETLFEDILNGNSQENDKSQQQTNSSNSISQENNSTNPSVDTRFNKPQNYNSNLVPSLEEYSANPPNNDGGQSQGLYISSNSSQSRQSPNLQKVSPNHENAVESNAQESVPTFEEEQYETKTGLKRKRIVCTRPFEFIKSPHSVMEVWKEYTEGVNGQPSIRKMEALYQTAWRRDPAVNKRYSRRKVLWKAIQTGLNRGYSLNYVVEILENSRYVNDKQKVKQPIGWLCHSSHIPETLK
# Experiment: PBM E-score (8-mer binding enrichment) (E-score (-0.5 to 0.5)); higher = stronger / more preferred TF binding
# Conditions: protein concentration: 200 nM; construct: GST-full length
# Method: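 Universal 'all 10-mer' protein binding microarrays (Agilent AMADID 015681) probed with GST-tagged S. cerevisiae TFs (full-length or DBD) made by in vitro transcription/translation (PURExpress), about 100-200 nM. Bound TF was detected with fluorescent anti-GST. Each ungapped 8-mer (which stands for itself and its reverse complement) is scored by the PBM enrichment score (E-score), a modified Wilcoxon-Mann-Whitney statistic from -0.5 to +0.5, computed with the Universal PBM Analysis Suite. Scale: above 0.35 generally sequence-specific binding.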
row,Sequence,PBM E-score
1,AATTGTCA,0.359
2,CATTGTGC,0.0753
3,GGGACTGA,-0.182
4,CTAGTGGA,-0.211
5,ATAGACAC,0.245
6,AGAGTTAT,-0.0142
7,AGGACACT,0.358
8,CGATTGTA,0.088
9,AGAGTCCG,0.0522
10,AAATGGAT,-0.0165
11,GCTTATAA,-0.0204
12,CGACGCCG,0.0839
13,CCAGCGCC,-0.229
14,ATTGCTGC,-0.0878
15,ATTATGTC,0.367
16,ACAAGGAC,0.358
17,CGAATGTA,-0.00301
18,CCAAATAC,-0.058
19,AAAAATGG,0.311
20,GGCGACAA,0.069
21,ACAAGGAA,0.178
22,CCAAAGAG,-0.0341
23,GCAGACCA,-0.0683
24,GTATGTCA,0.35
25,AACTGAGT,-0.00489
26,GTGACAGA,0.161

row,Sequence,PBM E-score
1,CAACAAAA,0.0735
2,AATGGAAT,0.238
3,CACATTGA,0.0276
4,AATGGCTA,-0.0496
5,AGAGGCAA,-0.0984
6,CTCATGTC,0.27
7,TACAAATA,0.281
8,AATCAAAA,0.089
9,TAGGGAGA,-0.215
10,AGTCCACG,-0.059
11,ATCCAGGA,-0.015
12,GGGACCAC,-0.255
13,AGGACCAC,-0.124
14,GCTAGTGA,-0.00743
15,ACAGACCG,-0.128
16,GGGTGTCA,-0.0869
17,GAGGGACC,-0.268
18,ATGTACAA,0.36
19,CATATTAA,0.32
20,ATGACAAG,0.298
21,ACGAGGCG,0.0795
22,ACATGCGT,0.0734
23,GCATGCCC,0.101
24,CTTTGTCA,0.311
25,AAAAAGAA,0.036
26,CCCTTCAA,-0.185

row,Sequence,PBM E-score
1,CATCTTCA,0.0522
2,TCCATCCA,-0.00245
3,ATTGTTTG,0.202
4,CACATACA,0.0971
5,AAGCTAAA,0.12
6,GGCCGAAC,-0.239
7,ACCGAATG,-0.0786
8,ACGTACAT,0.307
9,GGACACGA,0.396
10,ACGACAAC,0.227
11,ACATGTTC,0.147
12,ATCTGTTA,0.183
13,CTCCTTAA,-0.0988
14,AGTGTCCG,0.179
15,CTCGGACA,0.44
16,CGCGGTCC,-0.0855
17,GCGTGTAC,0.203
18,CGCGGACA,0.329
19,AGTGTCCC,0.375
20,AAACAAAA,0.127
21,CGGGACAG,0.197
22,GAGGACAC,0.398
23,AAGACATG,0.337
24,AGGGGGCG,-0.416
25,CTAGCGCA,-0.153
26,CACACATA,0.0356

row,Sequence,PBM E-score
1,GATCTGTA,-0.0087
2,ACCGGTAA,-0.0138
3,CCGACATC,0.0379
4,CTGTCCGA,0.275
5,AGACATAC,0.327
6,GCATATGC,-0.0698
7,AGCGTAGG,-0.267
8,CAATGACA,0.298
9,AAAATCTG,0.182
10,ACGGTCAT,0.0534
11,GTTGTCGA,0.00891
12,GTACATAA,0.306
13,CGCGGACC,0.0148
14,ATTTACTA,0.206
15,ATGTTTTG,0.12
16,AACAATTA,0.165
17,AAATGAAA,0.305
18,TAGATTCA,-0.192
19,ACGGGACA,0.384
20,AGGTACCA,-0.036
21,GACGGAAA,0.106
22,CGACCGCG,-0.0918
23,CCGGCCGA,0.106
